Eleven compounds from ChEMBL document CHEMBL3988442, “University of Dundee, Small-Polar-MMV Screening Library” (2021) can be followed below.

What all share (design): scale not given: direction of the effect not stated beside the values
For assay [1], the target named is Protein translocase subunit SecA (Escherichia coli (strain K12)) (UniProt P10408). The assay can be described thus: Assay to Identify E. coli SecA ATPase Inhibitors. The assay is classed as functional. To be noted: 30 µM.
For assay [2], the target named is T1, Ubiquitin-activating enzyme e1, putative (Leishmania donovani (strain BPK282A1)) (UniProt E9BSI1).
T1 sequence (whole entry): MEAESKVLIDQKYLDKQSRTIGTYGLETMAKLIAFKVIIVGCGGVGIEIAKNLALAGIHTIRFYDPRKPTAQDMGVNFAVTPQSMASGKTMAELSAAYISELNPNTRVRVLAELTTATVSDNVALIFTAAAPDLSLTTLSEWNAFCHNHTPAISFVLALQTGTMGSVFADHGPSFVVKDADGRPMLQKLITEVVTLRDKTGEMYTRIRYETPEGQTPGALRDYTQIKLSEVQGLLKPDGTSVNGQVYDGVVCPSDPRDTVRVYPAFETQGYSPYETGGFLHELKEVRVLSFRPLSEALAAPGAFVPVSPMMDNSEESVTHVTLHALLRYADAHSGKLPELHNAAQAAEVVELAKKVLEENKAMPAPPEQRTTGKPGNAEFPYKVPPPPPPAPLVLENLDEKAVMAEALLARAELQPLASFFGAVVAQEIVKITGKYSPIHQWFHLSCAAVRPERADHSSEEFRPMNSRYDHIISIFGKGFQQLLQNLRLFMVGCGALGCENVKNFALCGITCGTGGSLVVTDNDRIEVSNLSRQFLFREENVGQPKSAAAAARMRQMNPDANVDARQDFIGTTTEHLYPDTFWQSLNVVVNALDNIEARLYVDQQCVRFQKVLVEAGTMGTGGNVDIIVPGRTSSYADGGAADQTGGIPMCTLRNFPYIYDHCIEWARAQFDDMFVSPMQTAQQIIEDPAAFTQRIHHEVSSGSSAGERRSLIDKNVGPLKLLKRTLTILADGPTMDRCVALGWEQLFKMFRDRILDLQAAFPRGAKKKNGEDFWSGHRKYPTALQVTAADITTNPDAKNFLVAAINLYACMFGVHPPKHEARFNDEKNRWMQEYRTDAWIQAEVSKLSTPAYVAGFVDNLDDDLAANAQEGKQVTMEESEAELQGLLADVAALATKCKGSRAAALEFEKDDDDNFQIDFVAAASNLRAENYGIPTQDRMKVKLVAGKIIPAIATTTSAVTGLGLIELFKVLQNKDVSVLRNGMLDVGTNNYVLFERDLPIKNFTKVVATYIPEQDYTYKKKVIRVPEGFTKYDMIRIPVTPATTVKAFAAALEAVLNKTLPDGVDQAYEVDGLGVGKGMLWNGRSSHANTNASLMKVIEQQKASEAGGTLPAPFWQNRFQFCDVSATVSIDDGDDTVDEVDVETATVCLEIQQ
Briefly: Leishmania donovani Ubiquitin Activating Enzyme (LdE1). The assay is classed as functional. The conditions noted are these: 30 µM.

Assay [3] deals with AMP-activated protein kinase, AMPK (Homo sapiens) (UniProt P54646+O43741+P54619+Q9UGJ0+Q9Y478+Q13131+Q9UGI9). Briefly: AMP-dependent Kinase enzyme assay. An in vitro enzyme assay that detects ADP turnover that is directly proportional to AMPK activity. This uses naive AMPK that is activated during the assay with MK-8722. The conditions noted are these: 30 µM. The assay is classed as functional.

Assay [4] deals with Sialic acid-binding Ig-like lectin 9 (Homo sapiens) (UniProt Q9Y336). Briefly: Hs-Siglec9 ALPHAscreen SOP 20170721. To be noted: 10 µM.
Chain of Sialic acid-binding Ig-like lectin 9 (Homo sapiens) (Q9Y336 whole entry): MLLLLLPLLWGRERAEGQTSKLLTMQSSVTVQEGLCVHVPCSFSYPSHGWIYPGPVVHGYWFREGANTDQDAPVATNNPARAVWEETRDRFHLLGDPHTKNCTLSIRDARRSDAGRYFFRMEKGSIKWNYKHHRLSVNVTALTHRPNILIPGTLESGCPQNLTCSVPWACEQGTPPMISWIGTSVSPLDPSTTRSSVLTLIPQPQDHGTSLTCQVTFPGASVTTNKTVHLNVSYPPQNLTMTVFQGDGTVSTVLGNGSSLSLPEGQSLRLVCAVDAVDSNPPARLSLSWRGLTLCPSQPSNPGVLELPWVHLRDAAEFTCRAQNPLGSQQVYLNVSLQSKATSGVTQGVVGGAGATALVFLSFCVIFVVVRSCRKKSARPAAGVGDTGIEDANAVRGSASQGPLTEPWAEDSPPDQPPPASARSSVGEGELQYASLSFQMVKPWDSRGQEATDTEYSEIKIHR
For assay [5], the system named is Trypanosoma cruzi. The assay can be described thus: Trypanosoma cruzi phosphomannomutase and mannose-1-phosphate guanylyltransferase assay. The assay is classed as functional. To be noted: 10 µM.
Assay [6] deals with T2, Arginase-2, mitochondrial (Homo sapiens) (UniProt P78540).
T2 sequence (whole entry): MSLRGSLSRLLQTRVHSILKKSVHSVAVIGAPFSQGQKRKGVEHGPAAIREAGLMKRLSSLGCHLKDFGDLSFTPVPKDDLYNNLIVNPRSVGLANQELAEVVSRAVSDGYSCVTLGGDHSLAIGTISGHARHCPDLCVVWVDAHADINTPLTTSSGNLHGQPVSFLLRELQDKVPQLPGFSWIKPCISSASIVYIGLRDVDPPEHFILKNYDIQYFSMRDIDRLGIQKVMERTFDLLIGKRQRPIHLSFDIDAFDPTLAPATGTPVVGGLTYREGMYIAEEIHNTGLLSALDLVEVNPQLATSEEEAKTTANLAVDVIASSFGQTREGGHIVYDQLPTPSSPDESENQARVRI
Briefly: in vitro enzyme assay to detect the production of urea directly proportional to the activity of Arginase II. Also: in the data most compounds retested in dose-response had high values. The conditions noted are these: 33.3 µM. The assay is classed as functional.

Assay [7] deals with T3, Proteasome subunit beta (Trypanosoma cruzi) (UniProt O96673).
T3 sequence (whole entry): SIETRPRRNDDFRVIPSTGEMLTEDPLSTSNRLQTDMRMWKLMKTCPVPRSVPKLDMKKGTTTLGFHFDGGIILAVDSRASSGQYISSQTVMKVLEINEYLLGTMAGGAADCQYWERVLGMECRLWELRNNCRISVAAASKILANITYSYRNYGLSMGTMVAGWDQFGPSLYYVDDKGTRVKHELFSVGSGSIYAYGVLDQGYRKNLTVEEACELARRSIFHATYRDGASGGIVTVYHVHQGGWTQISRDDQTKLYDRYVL
The assay can be described thus: Trypanosoma cruzi proteasome chymotrypsin-like activity (TcProtChymo) assay. Also: in the data most compounds retested in dose-response had high values. The assay is classed as functional. The conditions noted are these: 9.37 µM.

The species entered for assay [8] is Homo sapiens. The assay can be described thus: To identify inhibition of the IFN signalling (Jak-Stat) pathway via expression of an eGFP reporter gene under the control of an IFN-stimulated response element (ISRE) containing MxA promoter. To be noted: 30 µM. The assay is classed as functional. Background: In a reporter assay the amount or activity of a reporter protein is the signal.

In assay [9] the target is T4, Tyrosyl-tRNA synthetase, putative (Trypanosoma cruzi (strain CL Brener)) (UniProt Q4DSP6).
T4 sequence (whole entry): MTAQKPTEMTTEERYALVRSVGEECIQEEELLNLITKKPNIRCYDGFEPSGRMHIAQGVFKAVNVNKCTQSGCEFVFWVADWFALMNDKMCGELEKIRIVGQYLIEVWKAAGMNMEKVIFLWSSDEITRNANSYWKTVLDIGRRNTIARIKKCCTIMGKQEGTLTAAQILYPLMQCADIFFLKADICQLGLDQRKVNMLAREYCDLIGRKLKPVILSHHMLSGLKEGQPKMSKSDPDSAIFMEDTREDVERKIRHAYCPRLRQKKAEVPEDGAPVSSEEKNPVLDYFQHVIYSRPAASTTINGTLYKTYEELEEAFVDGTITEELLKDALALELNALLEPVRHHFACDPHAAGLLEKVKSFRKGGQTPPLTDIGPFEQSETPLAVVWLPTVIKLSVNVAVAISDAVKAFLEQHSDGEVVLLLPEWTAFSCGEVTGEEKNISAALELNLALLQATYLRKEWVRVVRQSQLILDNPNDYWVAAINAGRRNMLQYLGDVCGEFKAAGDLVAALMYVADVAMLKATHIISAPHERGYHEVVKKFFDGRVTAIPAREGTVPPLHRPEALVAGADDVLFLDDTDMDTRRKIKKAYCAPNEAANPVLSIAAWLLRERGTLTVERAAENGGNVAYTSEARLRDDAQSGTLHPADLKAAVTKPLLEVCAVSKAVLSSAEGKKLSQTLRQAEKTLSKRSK
The assay can be described thus: Trypanosoma cruzi tyrosyl tRNA synthetase (TcYRS) _High Tyrosine SOP. Also: in the data most compounds retested in dose-response had high values. The assay is classed as functional. To be noted: 30 µM.

The target of assay [10] is T4, Tyrosyl-tRNA synthetase, putative (Trypanosoma cruzi (strain CL Brener)). Briefly: Trypanosoma cruzi tyrosyl tRNA synthetase (TcYRS) SOP. To be noted: 30 µM. The assay is classed as functional.
In assay [11] the target is Chromo domain-containing protein 1 (Saccharomyces cerevisiae (strain ATCC 204508 / S288c) (Baker's yeast)) (UniProt P32657). Briefly: ScCHD-1 Enzyme Inhibition Assay. Also: in the data most compounds retested in dose-response had high values. The conditions noted are these: 30 µM. The assay is classed as functional.
Chain of Chromo domain-containing protein 1 (Saccharomyces cerevisiae (strain ATCC 204508 / S288c) (Baker's yeast)) (P32657 whole entry, the tested form may be a part): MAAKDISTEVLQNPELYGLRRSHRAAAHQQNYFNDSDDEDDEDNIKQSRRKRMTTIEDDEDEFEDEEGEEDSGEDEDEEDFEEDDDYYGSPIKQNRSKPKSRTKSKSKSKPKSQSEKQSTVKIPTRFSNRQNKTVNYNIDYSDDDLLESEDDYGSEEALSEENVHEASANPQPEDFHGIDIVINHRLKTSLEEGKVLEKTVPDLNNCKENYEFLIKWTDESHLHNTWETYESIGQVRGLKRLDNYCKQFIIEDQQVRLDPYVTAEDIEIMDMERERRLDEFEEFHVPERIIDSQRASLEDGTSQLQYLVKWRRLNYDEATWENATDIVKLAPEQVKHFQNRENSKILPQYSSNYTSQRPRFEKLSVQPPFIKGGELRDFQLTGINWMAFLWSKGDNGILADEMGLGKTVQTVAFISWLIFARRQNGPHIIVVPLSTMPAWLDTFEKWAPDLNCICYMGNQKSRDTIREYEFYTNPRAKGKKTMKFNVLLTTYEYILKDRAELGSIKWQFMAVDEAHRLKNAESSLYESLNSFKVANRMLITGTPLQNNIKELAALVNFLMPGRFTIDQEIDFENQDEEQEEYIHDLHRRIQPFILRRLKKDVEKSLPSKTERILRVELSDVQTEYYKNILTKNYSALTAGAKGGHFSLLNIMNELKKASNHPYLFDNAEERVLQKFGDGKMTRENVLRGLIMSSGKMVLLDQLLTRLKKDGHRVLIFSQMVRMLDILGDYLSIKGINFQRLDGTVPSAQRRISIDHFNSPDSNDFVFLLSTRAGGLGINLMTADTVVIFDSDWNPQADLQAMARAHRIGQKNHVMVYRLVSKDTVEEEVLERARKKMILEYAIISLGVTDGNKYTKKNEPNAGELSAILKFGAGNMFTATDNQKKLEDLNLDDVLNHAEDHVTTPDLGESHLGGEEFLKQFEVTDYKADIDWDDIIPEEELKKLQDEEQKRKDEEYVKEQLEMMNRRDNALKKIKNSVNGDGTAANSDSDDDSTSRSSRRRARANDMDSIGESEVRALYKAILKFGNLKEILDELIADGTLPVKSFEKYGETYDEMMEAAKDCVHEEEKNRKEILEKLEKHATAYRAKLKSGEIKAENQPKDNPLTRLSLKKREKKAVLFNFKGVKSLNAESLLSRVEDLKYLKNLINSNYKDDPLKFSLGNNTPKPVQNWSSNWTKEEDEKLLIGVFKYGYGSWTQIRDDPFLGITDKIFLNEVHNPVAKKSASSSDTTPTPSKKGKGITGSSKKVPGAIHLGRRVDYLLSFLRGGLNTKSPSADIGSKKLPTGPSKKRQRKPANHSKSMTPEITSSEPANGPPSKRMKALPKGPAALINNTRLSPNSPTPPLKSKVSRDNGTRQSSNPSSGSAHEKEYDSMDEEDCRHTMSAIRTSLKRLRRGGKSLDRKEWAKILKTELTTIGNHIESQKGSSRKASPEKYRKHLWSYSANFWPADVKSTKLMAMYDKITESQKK

For some of these results: Measured potencies and affinities stand elsewhere.

Chain of Protein translocase subunit SecA (Escherichia coli (strain K12)) (P10408 whole entry): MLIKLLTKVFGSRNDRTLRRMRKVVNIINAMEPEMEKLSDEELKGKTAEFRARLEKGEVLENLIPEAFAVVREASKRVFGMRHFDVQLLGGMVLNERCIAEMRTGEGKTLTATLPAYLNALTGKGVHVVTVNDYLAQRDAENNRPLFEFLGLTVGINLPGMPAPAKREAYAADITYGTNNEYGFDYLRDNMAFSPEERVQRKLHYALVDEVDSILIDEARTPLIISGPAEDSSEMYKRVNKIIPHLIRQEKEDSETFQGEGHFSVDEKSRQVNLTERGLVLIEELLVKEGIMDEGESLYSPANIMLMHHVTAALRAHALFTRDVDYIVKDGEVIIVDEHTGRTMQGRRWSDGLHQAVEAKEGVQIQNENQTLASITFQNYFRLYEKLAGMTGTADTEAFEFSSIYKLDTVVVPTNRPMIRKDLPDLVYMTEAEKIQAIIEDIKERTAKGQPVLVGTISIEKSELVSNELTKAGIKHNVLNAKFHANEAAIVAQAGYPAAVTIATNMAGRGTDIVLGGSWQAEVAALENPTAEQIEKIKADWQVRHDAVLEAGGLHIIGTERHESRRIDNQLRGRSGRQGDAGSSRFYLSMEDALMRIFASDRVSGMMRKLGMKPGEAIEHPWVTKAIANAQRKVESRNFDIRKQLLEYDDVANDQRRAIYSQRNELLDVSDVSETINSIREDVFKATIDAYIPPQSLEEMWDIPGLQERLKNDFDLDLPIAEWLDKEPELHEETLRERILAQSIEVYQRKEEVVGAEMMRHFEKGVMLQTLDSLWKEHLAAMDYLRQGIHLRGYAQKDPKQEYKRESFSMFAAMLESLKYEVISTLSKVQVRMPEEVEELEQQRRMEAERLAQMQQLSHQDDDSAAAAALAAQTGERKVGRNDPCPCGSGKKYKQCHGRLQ

Consider `Cc1nc2ccnn2c(C)c1CCC(=O)N1CCC(C(N)=O)CC1`, for which the Percent Effect in [1] is -6.89%; in assay [2] it was 2.63%; in assay [3], 0.295%; in assay [4] it was -2.71%; in [5], -5.32%; in assay [6] it was 2.88%. Also, the Percent Effect was found to be 5.5% in assay [7]; 4.03% in assay [8]; 5.42% in [9]; 1.24% in assay [10]; 1.87% in assay [11].
Consider `Cc1ccc(NS(=O)(=O)CC2=NC(=O)n3cccc3C2=O)cc1`, for which the Percent Effect in [1] was -4.7%; in [2], -4%; in assay [3], -2.73%; in assay [4], 6.4%; in assay [5] it was 1.97%; in assay [6] it was -3.7%. For the same compound, the Percent Effect is 3.7% in assay [7]; -2.44% in assay [8]; -10.6% in [9]; -17.9% in [10]; -2.6% in [11].
Regarding `CCn1cnnc1CNC(=O)N(C)Cc1ccc2c(c1)OCCO2`, the Percent Effect in [1] was -0.341%; in [2] it was -16.2%; in [3], -15.5%; in assay [4], -4.03%; in assay [5], 0.66%; in assay [6], -14.8%. Moreover, the Percent Effect in assay [7] is 14.6%; in assay [8] it was 2.89%; in assay [9] it was 9.36%; in [10] it was 25.9%; in assay [11] it was -8.11%.
Turning to `Cc1cnn(CC2CCCCN2Cc2noc(C3CC3)n2)c1` (stereo unspecified), the Percent Effect in assay [1] is -2.92%; in assay [2], 5.26%; in [3] it was 2.62%; in assay [4], 2.92%; in [5], 0%; in assay [6] it was 1.53%. Further, the Percent Effect was 9.86% in assay [7]; 14.8% in assay [8]; 7.35% in assay [9]; 9.76% in [10]; -5.92% in [11].
On to `CC(C)c1nc(CC(=O)Nc2nc(CN3CCCCCC3)cs2)cs1`, for which the Percent Effect in assay [1] is -2.6%; in [2], -15.6%; in assay [3], -8.27%; in [4], -10.6%; in [5], 13.8%; in [6] it was -4.84%. The Percent Effect in assay [7] was 4.61%; in [8], 1.12%; in assay [9], 10.5%; in [10] it was 23.5%; in [11], -15.2%.
Consider `Cc1cnn(CC2CN(Cc3nc(-c4ccoc4)no3)CCO2)c1` (stereo unspecified), for which the Percent Effect in [1] is -2.87%; in assay [2], 8.11%; in assay [3] it was -1.58%; in [4] it was 1.14%; in assay [5] it was 7.08%; in [6] it was 0.401%. The Percent Effect in assay [7] is 2.16%; in assay [8], 13.1%; in assay [9], 3.45%; in assay [10] it was 11.1%; in assay [11], -9.57%.
For `CC(NCc1ccc(Cl)o1)c1nnc2n1CCCC2` (stereo unspecified), the Percent Effect was -1.28% in [1]; 13.5% in [2]; 2.81% in assay [3]; 2.02% in [4]; 0.195% in assay [5]; 11.2% in assay [6]. Moreover, the Percent Effect in [7] was 15%; in [8], 24.2%; in [9] it was 6.93%; in assay [10], 18.3%; in assay [11], 1.09%.
Take `O=C(Cc1cccs1)N1C[C@@H]2COC[C@]2(COc2cccnc2)C1`: the Percent Effect was -2.91% in assay [1]; 8.11% in assay [2]; -0.523% in assay [3]; -5.15% in [4]; 7.62% in assay [5]; -1.25% in assay [6]. In addition, the Percent Effect was 8.2% in [7]; -12.3% in assay [8]; 7.92% in assay [9]; 11% in assay [10]; -1.81% in assay [11].
On to `CCC(C)NC(=O)Cc1c(C)nc2c(c1C)c(=O)[nH]n2C` (stereo unspecified), for which the Percent Effect is 0.22% in [1]; 13% in [2]; 1.2% in assay [3]; 14% in [4]; 3.44% in assay [5]; 1.38% in assay [6]. For the same compound, the Percent Effect is 7.32% in assay [7]; -10.2% in assay [8]; 2.15% in assay [9]; 16.1% in assay [10]; -1.16% in assay [11].
Regarding `COc1ccc(CNC(C)c2ccc3[nH]c(=O)[nH]c3c2)cc1` (stereo unspecified), the Percent Effect in assay [1] was 0.617%; in assay [2] it was -5.41%; in assay [3], -4.65%; in [4], 13.3%; in assay [5] it was 1.23%; in [6] it was -6.81%. Moreover, the Percent Effect in [7] was 0.36%; in assay [8], 22.4%; in assay [9], 1.48%; in assay [10], 1.24%; in assay [11], -9.21%.
For `CC(=O)N1CCCCC1c1cc(CO)[nH]n1` (stereo unspecified), the Percent Effect in assay [1] is -1.55%; in assay [2], 1.35%; in assay [3] it was 7%; in assay [4] it was 5.31%; in assay [5], 1.78%; in assay [6] it was 2.09%. Besides, the Percent Effect in [7] was 12.3%; in assay [8], 10.5%; in [9], 3.23%; in [10] it was 6.49%; in [11], 9.52%.
